The campaign covered roughly 290,000 compounds. About 27,000 (9.3%) were called active. This excerpt belongs to a sample that is enriched for actives. Unmarked numbers belong to inactive results. No stated cut-off is given here; in the data, active means inhibition mostly above about 28% (no sharp cut-off); inactive means mostly below about 43%.

A short description of this assay: A qHTS for Small Molecule Inhibitors of Shiga Toxin. Further: 0% is about no effect. As to conditions: Vero cells, Shiga toxin protein synthesis inhibition reporter; at 38.7 µM, hits give high values.
With `CC(=O)Nc1ccc(/C=C/C(=O)c2ccccc2)cc1`, the inhibition (in general, the relative decrease from the control value, in per cent) was 58.1% (active).

As for `C=CCSc1nc2ccccc2[nH]1`, the inhibition is 14.5%.

As to `COc1ccc(CNC(=O)C(NS(=O)(=O)c2cccc3nsnc23)C(C)C)cc1` (stereo not given), the inhibition is -7.36%.

On to `CC(=O)c1cc(CN2CCC(C(=O)Nc3cccc(-c4cscn4)c3)CC2)cs1`, for which the inhibition was 12.4%.

For `Cc1sc2ncn(CC(=O)NCCCC(=O)NCc3ccc(F)cc3)c(=O)c2c1C`, the inhibition is -6.98%.

Regarding `O=C(O)c1cccc2c1C(=O)N(C1CCCC1)C2`, the inhibition is -4.27%.

On to `Cn1cc(C(=O)c2ccc(Cl)cc2Cl)cc1C(=O)NN`, for which the inhibition is -5.33%.

As for `COc1cccc(-c2coc3cc4oc(=O)c(CC(=O)O)c(C)c4cc23)c1`, the inhibition was 5.32%.

`CCCCCNC(=O)C1c2ccccc2Oc2ccccc21`: the inhibition was -12.3%.

On to `COC(=O)c1cc(NC(=O)c2cc(C(C)(C)C)nn2Cc2cccc(C)c2)ccc1N1CCOCC1`, for which the inhibition is -6.65%.

On to `O=c1o[nH]c(-c2ccccc2)c1N=Nc1c(F)cccc1Cl`, for which the inhibition is -2.82%.

Take `c1ccc(Nc2nc(N3CCOCC3)c3ccccc3n2)cc1`: the inhibition is -9.05%.

Take `COc1ccccc1CN1CCNC(=O)C1CC(=O)N(C)CC1CCOCC1` (stereo not given): the inhibition is -2.77%.

Consider `CC(C)(C)C1C/C(=C/c2ccco2)C(=O)/C(=C/c2ccco2)C1` (stereo not given), for which the inhibition was 46.5% (active).

As to `CSCCC(Nc1nc2ccccc2s1)C(=O)O` (stereo not given), the inhibition was -3.96%.

As to `CCN1CCN(Cc2c(O)ccc3c(=O)c(-c4ccc(OC)c(OC)c4)c(C(F)(F)F)oc23)CC1`, the inhibition is 21.4% (active).

For the compound `Cc1cc(C)cc(OCC(=O)NNC(=O)c2cc3ccccc3oc2=O)c1`, the inhibition was 38.5%.

In the case of `CCOC(=O)CSc1nc2sc3c(c2c(=O)[nH]1)CC(C)(C)OC3`, the inhibition was -6.92%.

Turning to `COc1ccccc1N1CC(C(=O)Nc2nnc(SCC(=O)NC(C)C)s2)CC1=O` (stereo not given), the inhibition was 4.29%.

For `Cc1ccc(C(=O)NCC(=O)OCc2nnc(-c3ccccc3)o2)cc1`, the inhibition was 9.19%.

Take `O=C(CCCC(=O)N1CCN(c2cccc(Cl)c2)CC1)c1ccccc1`: the inhibition was 25.1% (active).

`Cc1ccc(NC(=O)Nc2cccnc2)cc1`: the inhibition is 29% (active).

`O=C(Nc1nnc(Cc2ccccc2)s1)c1cnccn1`: the inhibition was -3.24%.

Consider `O=C(NC1CCCCC1)C1c2ccccc2C(=O)N1Cc1ccco1` (stereo not given), for which the inhibition is 2.78%.

Consider `CCNS(=O)(=O)c1ccc(CCC(=O)N2CCN(c3ccc(OC)cc3)CC2)cc1`, for which the inhibition was 13.1%.

On to `CN(c1cccc(NC(=O)c2ccc(CN3CCc4ccccc4C3)cc2)c1)S(C)(=O)=O`, for which the inhibition is -12%.

As for `CCOc1ccc(S(=O)(=O)N2CCN=C2Cc2ccccc2)cc1C`, the inhibition was -2.53%.

In the case of `CN1CCN(c2ccc(NC(=O)c3ccc4c(c3)OCCO4)cc2Cl)CC1`, the inhibition is 77.9% (active).

`CN(C)c1ccc(/C=C/C(=O)c2ccc(O)cc2)cc1[N+](=O)[O-]`: the inhibition is 48.8% (active).

As for `CS(=O)(=O)N(Cc1ccccc1)c1ccc(C(=O)NN=C2CCCCCC2)cc1`, the inhibition is 0.281%.

As to `CC(OC(=O)CN1C(=O)COc2ccccc21)C(=O)NCc1ccc(F)cc1` (stereo not given), the inhibition is -12.1%.

For the compound `CCOC(=O)c1ccc(-n2c(CCC(=O)O)ccc2-c2ccccc2)cc1`, the inhibition was 1.31%.

As for `O=[N+]([O-])c1ccccc1N/N=C1\CCc2ccccc21`, the inhibition is 50.9% (active).

With `N[C@@H](Cc1ccccc1)C(=O)N1CCC(C(=O)NCC(=O)Nc2ccc(F)cc2)CC1`, the inhibition was 9.91%.

Consider `Cc1ccc2c(c1)N(C(=O)CCC(=O)N1CCc3ccccc3C1)CCO2`, for which the inhibition is 2.26%.

Take `Cc1cc(NC(=O)c2cnn3cccnc23)n(-c2ccccc2)n1`: the inhibition was -5.01%.

For the compound `CC(CCn1cccn1)NC(=O)CCc1nnc(CCc2ccccc2)o1` (stereo not given), the inhibition is -10.4%.

Take `CCc1nc2sc(C(=O)O)c(N)c2c2c1CCCC2`: the inhibition was -12.9%.

As for `O=C(OCc1ccc(-c2ccccc2)cc1)c1cccc(O)c1`, the inhibition is 80.8% (active).

`CC1CN(C(=S)SCC(=O)c2ccccc2)CC(C)O1` (stereo not given): the inhibition was 94.2% (active).

Turning to `CCCSc1nc2[nH]ncc2c(=O)[nH]1`, the inhibition is -9.31%.

Regarding `O=C(O)CCCn1c(=O)c2cccn2c2ccc(F)cc21`, the inhibition was -8.92%.

As to `CCCCCCOC(=O)NCC(O)c1ccccc1` (stereo not given), the inhibition was 85.6% (active).

On to `NC(=O)C1CC(=O)N(c2ccc(OCC(=O)NCc3ccccc3)cc2)C1` (stereo not given), for which the inhibition was -19.2%.

For the compound `CCS(=O)(=O)Nc1ccc(C(=O)NCCSc2ccccc2)cc1`, the inhibition was 79.2% (active).

Regarding `CN1C(=O)/C(=N/OC(=O)c2ccccc2Br)c2ccccc21`, the inhibition is -3.77%.

Consider `COc1ccc(C2CC(c3cccs3)=NN2C(=O)COC(=O)c2cc3ccccc3cc2O)cc1OC` (stereo not given), for which the inhibition is -13.7%.

As to `CC(CC(=O)Nc1ccc(F)cc1F)S(=O)(=O)c1ccc2c(c1)NC(=O)CO2` (stereo not given), the inhibition was -3.11%.

As to `CC(C)C[C@@H](COc1ccccc1)N1CCN(CC(C)C)CCC1=O`, the inhibition was 6.99%.

With `COc1cccc2sc(N(CCCN(C)C)C(=O)CCS(=O)(=O)c3ccccc3)nc12`, the inhibition is 8.49%.

As to `O=C(O)c1cc(S(=O)(=O)NC2CCCc3ccccc32)ccc1O` (stereo not given), the inhibition is 16.7%.

Consider `COC(=O)c1ccccc1SC1CC(=O)N(c2cccc(C)c2)C1=O` (stereo not given), for which the inhibition is 25.9%.

`CS(=O)(=O)c1ccc2nc(NC(=O)c3ccc(Cl)nc3)sc2c1`: the inhibition was 70.7% (active).

In the case of `COc1cccc(OCC(O)CNC(=O)c2oc3c(C)c(C)ccc3c2C)c1` (stereo not given), the inhibition was -9.45%.

For the compound `CN1CCN(C(=O)CCc2nc(-c3ccc(Cl)cc3)no2)CC1`, the inhibition was 42.8%.

In the case of `CN(C(=O)c1ccno1)c1nnc(-c2cccnc2)s1`, the inhibition is 5.36%.

Turning to `Cc1ccccc1NC(=O)C1CCCN(C(=O)NCc2ccccc2)C1` (stereo not given), the inhibition was -9.33%.

Take `CCCn1nc(NC(=O)C(C)C)c2cc3cc(OC)ccc3nc21`: the inhibition is 40.5%.

Take `Cc1ccc(SCCC(=O)Nc2cc(C)on2)cc1`: the inhibition was -4.4%.

Regarding `CC1C(=O)C(C)C(c2ccc(O)cc2)NC1c1ccc(O)cc1` (stereo not given), the inhibition is -9.62%.

With `O=C(OC1CCOC1=O)c1ccc(-c2nc3ccccc3s2)s1` (stereo not given), the inhibition was 38.6% (active).

Regarding `Cn1c(CN2CCOCC2)nc2cc(NC(=O)c3ccc(Cl)cc3)ccc21`, the inhibition is 69.5% (active).

With `CN1CCN(Cc2c(O)ccc3c2oc(=O)c2ccccc23)CC1`, the inhibition was 23.3%.

Regarding `O=C(Nc1cccnc1)c1cc(Cl)ccc1Cl`, the inhibition is -11.4%.

On to `COc1ccc(S(=O)(=O)N2CCC(C(=O)NCc3ccco3)CC2)cc1C`, for which the inhibition is -3.78%.

`CCc1nn(-c2cc(Oc3cccc4ccccc34)nc(-c3ccccc3)n2)c(N)c1C#N`: the inhibition is -16.3%.

`Cc1c(C)c2ccc(OCC(=O)N3CCN(c4cccc(Cl)c4)CC3)cc2oc1=O`: the inhibition is -20.7%.

In the case of `Cc1n[nH]c(=O)n1-c1ccc(C(C)C)cc1`, the inhibition is -1.39%.

Regarding `COC(=O)c1ccc(/C=N/NC(=O)C(=O)N2CCCCCC2)cc1`, the inhibition was -5.76%.

In the case of `COc1ccc(C(CNC(=O)COc2ccc([N+](=O)[O-])cc2)N2CCCCC2)cc1` (stereo not given), the inhibition is -4.67%.

As to `Cc1cc(C(=O)COC(=O)c2cccs2)c(C)n1-c1c(C)n(C)n(-c2ccccc2)c1=O`, the inhibition was 14.6%.

In the case of `NC(=O)c1ccc(Nc2ccc3c(c2)CCC3)c([N+](=O)[O-])c1`, the inhibition was 9.03%.

For `COC(=O)CNC(=O)c1ccccc1F`, the inhibition was -15.6%.

In the case of `COc1ccc(-c2nn(-c3ccccc3)cc2/C=N/Nc2ccccn2)cc1OC`, the inhibition is 24.4% (active).

With `c1ccc(Cc2ccc(OCCn3ccnc3)cc2)cc1`, the inhibition was 1.57%.

`CCC1=NN2C(=N)/C(=C/c3cc(C)n(-c4ccccc4)c3C)C(=O)N=C2S1`: the inhibition is 6.12%.

As to `N#CCC(=O)N/N=C/c1ccc(SCC(=O)Nc2ccccc2)o1`, the inhibition was 17.4%.

Consider `O=C(CSc1nnc2n1CCCN2)c1ccccc1`, for which the inhibition was 53.5% (active).

Turning to `O=C(c1ccc(C(F)(F)F)cc1)C1CCCN(C(=O)c2csnn2)C1` (stereo not given), the inhibition was -1.35%.

Turning to `O=C(N/N=C/c1c(O)n(C2CC2)c(=S)[nH]c1=O)c1ccccc1Cl`, the inhibition was 30.7%.

With `COC(=O)c1ccc(NC(=O)CSc2nnc(CNc3ccc(OC)cc3)n2C)cc1`, the inhibition was 24.4%.

With `Cc1cc(=O)oc2c(C)c(OCC(=O)NCCN3CCOCC3)ccc12`, the inhibition was -1.86%.

For `Cc1nc(-c2ccc(NC(=O)c3cccs3)cc2)cs1`, the inhibition was 45.3% (active).

Consider `CCCCN1Cc2c(nc3cc(-c4ccccc4)[nH]n3c2=O)C1=O`, for which the inhibition is 2.49%.

Regarding `Fc1ccc(/C=N/Nc2nc(-c3cccnc3)nc3ccccc23)cc1`, the inhibition is 47.7% (active).

`COc1ccc(NC(=O)CCCNC(=O)Cn2cnc3sc4c(c3c2=O)CCCC4)cc1OC`: the inhibition is -15.7%.

With `COc1cc(NC(=O)C2=C(C)OCCS2)c(Cl)cc1C(=O)NCCN1CCN(C)CC1`, the inhibition is -4.3%.

With `Cc1ccc(C(=O)NC(=S)NCCN2CCOCC2)cc1`, the inhibition is 57.3% (active).

On to `COC(=O)c1ccc(/C=N\n2c(C)nnc2C)cc1`, for which the inhibition was 8.68%.

As for `Cc1cccnc1CCNC(=O)C1CCC(=O)N(Cc2cccc(F)c2)C1` (stereo not given), the inhibition is -6.16%.

`CCOc1ccc(N(CC(=O)NCC2CCCO2)S(=O)(=O)c2ccc(C)cc2)cc1` (stereo not given): the inhibition was -4.82%.

Turning to `O=S(=O)(NCc1ccco1)c1cnc(Cl)c(Cl)c1`, the inhibition is -12.1%.

Consider `COc1ccc(N/N=C2/CCCCC2=O)cc1`, for which the inhibition is 34.6%.

For `Cc1cc2nc(-c3ccc(NC(=O)c4cccnc4)cc3)oc2cc1C`, the inhibition was 101% (active).

As to `CCN1C(=S)N[C@@H](c2cccc(C(F)(F)F)c2)C(C(=O)OC)=C1C`, the inhibition was -10.1%.

The values are drawn from PubChem BioAssay AID2315 (National Center for Advancing Translational Sciences (NCATS), 2010).
